Bioassay records: PubChem, Broad Institute
Not all results are given here.
aSyn 5UTR act = Activators working through SNCA 5'UTR binding (MLPCN); alpha-synuclein 5'UTR reporter, activators screen; activity score, % (tested at 7.5 µM), hits read low; hit rate 7.1% among 300,000; AID 1814; in the data active means activity score below about -60%
Large screens that a line does not name were inactive.

COC(=O)c1ccc(NC(=O)Nc2ccccc2C)cc1	aSyn 5UTR act -107
N/C(=N\OC(=O)c1cccs1)c1ccccc1	aSyn 5UTR act -250.1
COc1ccc(NC(=O)c2cc3c([nH]c4ccccc43)c(C)n2)cc1	aSyn 5UTR act -84.2
Cc1cc(/C=C\c2ccccc2)nc2ccccc12	aSyn 5UTR act -216
COc1cc(/C=C/c2ccc3cccc(O)c3n2)ccc1O	aSyn 5UTR act -67
O=C(CSc1nc(-c2ccc(F)cc2)cs1)N1CCOCC1	aSyn 5UTR act -119
COc1ccc(C(=O)N/N=C(/C)c2cccc(NC(=O)C(F)(F)F)c2)cc1	aSyn 5UTR act -108
O=C(Nc1ccc(CN2CCCCC2)cc1)c1ccc(Br)o1	aSyn 5UTR act -76
O=C(Nc1nc2ccccc2s1)c1c(F)cccc1Cl	aSyn 5UTR act -86.2
O=c1nc2c(O)cccn2c2c1c(=O)[nH]c1ccccc12	aSyn 5UTR act -66.2
Cc1ccc(-c2nsc3c(N4CCC(C(N)=O)CC4)ncnc23)cc1	aSyn 5UTR act -99.5
Cc1nc2ccccc2n1CCCOc1ccccc1	aSyn 5UTR act -89
COc1ccc2nc(-n3c(C)ccc3C)sc2c1	aSyn 5UTR act -62.2
CN1CCc2c(sc(/N=C/c3cccs3)c2C(N)=O)C1	aSyn 5UTR act -74.8
CC(C)c1ccc(NC(=O)c2ccc(Br)o2)cc1	aSyn 5UTR act -148
CN1C=C/C(=C\c2cc[n+](C)c3ccccc23)c2ccccc21	none
COc1ccc(C2CC2/C(=N/OC(=O)c2cccs2)c2ccccc2)cc1 (configuration not stated)	aSyn 5UTR act -152.6
COc1ccccc1Nc1nc(Cl)c(C=O)s1	aSyn 5UTR act -104
O=C(Nc1ccccn1)c1ccc(COc2ccccc2Cl)o1	aSyn 5UTR act -70.9
CN1CCN(C(=S)c2ccc(-c3cccc([N+](=O)[O-])c3)o2)CC1	aSyn 5UTR act -171
CC(C)c1ccc(NC(=O)CCc2ccccc2)cc1	aSyn 5UTR act -388.9
N/C(=N\OC(=O)c1ccc(Cl)cc1)c1ccc(Cl)cc1	aSyn 5UTR act -122
C=CCNC(=O)c1c(Cl)cnn1-c1ccc(C)cc1	aSyn 5UTR act -95
N#Cc1ccccc1NC(=O)CSc1nccn1CCc1ccccc1	aSyn 5UTR act -149.4
Cc1ccc(-c2nnc(CCC(=O)NCC3C4CC5CC(C4)CC3C5)o2)s1 (configuration not stated)	aSyn 5UTR act -170
COc1ccc(C2=NOC(C(=O)NCC(C)C)C2)cc1 (configuration not stated)	aSyn 5UTR act -107
CNc1nc(-c2ccccc2)[n+](-c2ccc(C)cc2)s1	aSyn 5UTR act -116
COC(=O)c1ccc(NC(=O)c2cccc(Cl)c2)o1	aSyn 5UTR act -86
COc1ccc(NC(=O)c2cc3ccccc3cc2OC)cc1	aSyn 5UTR act -167.6
COCCOC(=O)c1[nH]c2c(c1C)C(=O)CC(c1cccs1)C2 (configuration not stated)	none
Cc1cccc(SCC(=O)Nc2ccc3c(c2)OCCO3)c1	aSyn 5UTR act -117
COc1cc(OC)c(C(=O)/C=C/c2ccccc2)c(O)c1O	aSyn 5UTR act -92
Cc1cc(C)c2c(N)c(C(=O)NNC(=O)c3ccccc3)sc2n1	aSyn 5UTR act -107.8
O=C(N/N=C/c1ccc2cccnc2c1)c1nc2ccccc2c(=O)[nH]1	aSyn 5UTR act -83
COc1cc2cc(-c3ccc(OC)c(OC)c3C)nc(N)c2cc1OC	none
COc1cc(/C=N/Nc2nc(-c3ccc(S(=O)(=O)N(C)C)cc3)cs2)ccc1O	aSyn 5UTR act -78
Cc1ccc(N=Cc2nc(-c3ccco3)oc2O)cc1	aSyn 5UTR act -68.9
S=C(NCc1ccccn1)Nc1ccccc1	aSyn 5UTR act -86
Fc1ccc(CSc2nnc(-c3cccs3)o2)cc1	aSyn 5UTR act -88
COC(=O)COc1ccc(Cl)cc1C1Nc2ccccc2C(=O)N1c1ccc(OC)cc1 (configuration not stated)	aSyn 5UTR act -88
O=C(NCCc1ccccc1)c1ccc2c(c1)OCO2	none
C=CC(=O)Oc1ccc(N2Cc3ccccc3C2=O)cc1	aSyn 5UTR act -113.5
CS(=O)(=O)c1ccc2sc(NC(=O)c3cc4ccccc4o3)nc2c1	aSyn 5UTR act -96
Cc1ccnc(N2CCN(C(=O)CSc3nc4ccccc4nc3N3CCC(C)CC3)CC2)c1	aSyn 5UTR act -80
CN1C2CCC1/C(=C\c1ccccc1F)C(=O)/C2=C/c1ccccc1F	aSyn 5UTR act -89.4
C/C(=N\Nc1nc2ccccc2[nH]1)c1ccc(Cl)s1	aSyn 5UTR act -104.3
O=C(Nc1ccon1)c1ccc(OC2CCCC2)cc1	aSyn 5UTR act -102
O=C(Nc1cccnc1)c1ccc(Oc2ccccc2)cc1	aSyn 5UTR act -70
COc1ccc(-c2cc(C(=O)Nc3ccc(C(N)=O)cc3)c3ccccc3n2)cc1OC	aSyn 5UTR act -99
Nc1cccc(C(=O)OCC(=O)c2ccccc2)c1	aSyn 5UTR act -85.6
CC(C)N1CN=C(Nc2nc3ccccc3o2)NC1	aSyn 5UTR act -70
COc1ccc(C)cc1NC(=O)c1cc2ccccc2o1	aSyn 5UTR act -147
COc1ccc(CNc2nc(Cl)c(C#N)s2)cc1	aSyn 5UTR act -95
Fc1c(F)c(F)c(N/N=C/c2c[nH]c3ccccc23)c(F)c1F	aSyn 5UTR act -103.1
O=C(O)c1ccc(/C=N/Nc2ccc(F)cc2F)cc1	aSyn 5UTR act -111
O=C(/C=C/c1ccc2c(c1)OCO2)Nc1nncs1	aSyn 5UTR act -115
O=C(O)c1ccc(N=NN2CCCCC2)cc1	aSyn 5UTR act -85
COCCCn1c(C(=O)N2CC(C)OC(C)C2)cc2c(=O)n3cccc(C)c3nc21 (configuration not stated)	aSyn 5UTR act -71
CC(C)(C)c1ccc(NC(=S)NCc2cccs2)cc1	aSyn 5UTR act -98
Cc1cc(C)n(-c2nc(NCC(C)O)c3c4c(sc3n2)CCCC4)n1 (configuration not stated)	aSyn 5UTR act -61.5
Cc1cc2ccccn2c1C(=O)Nc1cccc(Cl)c1	aSyn 5UTR act -113
O=C(NNC(=S)Nc1ccccc1Cl)c1ccccc1	aSyn 5UTR act -98
COCCn1ccc2c(OCC(=O)Nc3cc(OC)ccc3OC)cccc2c1=O	aSyn 5UTR act -61.6
COc1ccc(/C=C/C(=O)Nc2nonc2NC(C)=O)cc1	aSyn 5UTR act -155
Clc1ccc(-n2ncc3c(NCc4cccs4)ncnc32)cc1	aSyn 5UTR act -249
CCC(C)C(=O)N1CCCC(c2nc(-c3cccs3)no2)C1 (configuration not stated)	aSyn 5UTR act -126
O=C(NC(=O)c1ccccc1)Nc1ccc(-c2cnco2)cc1	aSyn 5UTR act -143
Cc1csc(NC(=O)C2COc3ccccc3O2)n1 (configuration not stated)	none
COc1ccc(-c2nc(SC)n(S(=O)(=O)c3ccccc3)n2)cc1	aSyn 5UTR act -120.4
CC(C)(C)c1ccc(C(=O)CS(=O)(=O)c2ccccc2)cc1	aSyn 5UTR act -133.2
Cc1[nH]c2ccccc2c1C(=O)/C=C\c1ccccc1Cl	aSyn 5UTR act -314
CC1=NN(c2ccccc2)C(=O)/C1=C/c1c(O)n(-c2ccc(F)c(Cl)c2)[nH]c1=O	aSyn 5UTR act -104.7
Cc1ccc(C(=O)c2c3ccc([N+](=O)[O-])cc3[n+]([O-])n2CCCN)cc1	none
CCN(CC)S(=O)(=O)c1cc(C(=O)Nc2cc(C)[nH]n2)ccc1Cl	aSyn 5UTR act -161.0
N#C/C(=C1/CCCCCN1)c1nc2ccccc2s1	aSyn 5UTR act -72.8
Cn1cccc1C(=O)OCC(=O)Nc1ccc2c(c1)OCO2	aSyn 5UTR act -101
O=C(NC(=S)N1CCOCC1)c1cc2ccccc2o1	aSyn 5UTR act -74
CCN1CCN(c2ccc(NC(=O)c3ccc4c(c3)[nH]c(=O)n4Cc3ccc(F)cc3)cc2)CC1	aSyn 5UTR act -67.6
c1ccc2c(c1)CCN(c1nc3ccccc3n3cnnc13)C2	aSyn 5UTR act -122.0
